# From PubChem BioAssay (EPA / NIEHS)
# “And” between values parts separate entries of the source, which are not always exact repeats. Equal values may be shown once. Inconclusive results are not listed. The source holds several records for some structures; these can differ, active in one and inactive in another. The source made the active and inactive calls. Rule for the calls, unless noted: active = hit-call score of the fitted dose curve at least 0.9, where 1 is the maximum; inactive = score below 0.9.
# Tests used:
# [1] = BSK_BT_PBMCCytotoxicity: PBMC Cytotoxicity Assessment in the BioMAP Diversity Plus: BT Assay (AID 2284225); details: primary human B cells with PBMC;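 note: PBMC viability measured by Alamar Blue dye reduction fluorescence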
# Summary of the method: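 Viability by Alamar Blue reduction (6 h, ex/em 546/580 nm) after 90 h culture of SEB/TSST-1-activated PBMC (20 ng/mL each) given compound 1 h before activation. DMSO served as baseline for curve fitting.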
# [2] = read-out: Secreted IgG (sIgG), gene 3500; assay: BSK_BT_sIgG: BioMAP Diversity Plus: BT Assay for Secreted IgG (sIgG) Biomarker Activity (AID 2284226); details: primary human B cells with PBMC
# Summary of the method: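 Cells (B cells with peripheral blood mononuclear cells) are dosed, cultured 24 h, then supernatant IgG is measured by ELISA. DMSO serves as negative control; curves are fitted for signal increase.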
# [3] = BSK_BT_Bcell_Proliferation: Viability Assessment in the BioMAP Diversity Plus: BT Assay for B cell Proliferation (AID 2284227); details: primary human B cells with PBMC
# Summary of the method: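 Using a human primary B cell–PBMC co-culture, the assay measures total protein by sulforhodamine B absorbance as a gauge of proliferation after 72 h. Analysis followed the positive fitting direction with DMSO as baseline.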
# [4] = read-out: Interleukin 6 (IL6), IL6 (gene 3569); assay: BSK_BT_xIL6: BioMAP Diversity Plus: BT Assay for Interleukin 6 (IL6) Biomarker Activity (AID 2284228); details: primary human B cells with PBMC
# Summary of the method: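 Readout: secreted IL-6 via Luminex xMAP multiplex, 24 h post-dosing. System: primary human B cells co-cultured with PBMC. Signal change scored relative to DMSO vehicle, positive fitting direction.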
# [5] = read-out: Interleukin 17A (IL17A), IL17A (gene 3605); assay: BSK_BT_xIL17A: BioMAP Diversity Plus: BT Assay for Interleukin 17A (IL17A) Biomarker Activity (AID 2284229); details: primary human B cells with PBMC
# Summary of the method: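 Luminex xMAP readout of secreted IL-17A; human B cell + PBMC co-culture; 24 h post-dose; positive-direction fit vs DMSO negative control.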
# [6] = read-out: Tumor necrosis factor (Homo sapiens) (UniProt P01375); assay: BSK_BT_xTNFa: BioMAP Diversity Plus: BT Assay for Tumor necrosis factor alpha (TNF-alpha) Biomarker Activity (AID 2284230); details: primary human B cells with PBMC
# Summary of the method: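 Endpoint derived in the positive direction versus DMSO vehicle. Cells: B cells together with PBMC, exposed 24 h before TNF-alpha in the medium was read on the Luminex xMAP platform.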
# [7] = read-out: Vascular cell adhesion molecule 1 (VCAM1), VCAM1 (gene 7412); assay: BSK_MyoF_VCAM1: BioMAP Diversity Plus: MyoF Assay for Vascular cell adhesion molecule 1 (VCAM1) Biomarker Activity (AID 2284231); details: primary human lung fibroblasts
# Summary of the method: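 MyoF system, lung fibroblasts; 24 h post-dose; VCAM-1 by ELISA; gain-of-signal fit vs DMSO baseline.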
# [8] = CCTE_Mundy_HCI_hNP1_Pro_ResponderAvgInten: CCTE's Proliferation Assay in human neuroprogenitor cells, Mundy Lab (AID 2284224; active = hit-call score of the fitted dose curve at least 0.9, where 1 is the maximum;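 note: human neural progenitor cells hNP1 derived from WA09 embryonic stem cells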)
# Summary of the method: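 Human neuroprogenitors (hNP1, WA09 lineage) receive test chemical after 40 to 44 hours of attachment. A four-hour BrdU pulse begins twenty hours later, followed by fixation and high content imaging; signal is referenced to DMSO controls.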
# [9] = UKN2_HCS_IMR90_cell_viability: Viability Assessment in the University of Konstanz (UKN) Leist Lab Neural Crest Cell Migration Assay in human induced IMR90 Pluripotent Stem Cells (UKN2) (AID 2284233);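 note: viability of neural crest cells differentiated from IMR90 iPSC measured by calcein-AM fluorescence imaging; cells exposed to compound for 24 h after a 24 h migration phase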
# Summary of the method: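 cMINC format, iPSC-derived neural crest (IMR90); 24 h migration (EGF/FGF, N2-S), then 24 h toxicant. Calcein-AM/H-33342 stain 30 min; fluorescence intensity by HCS; DMSO-normalised, bidirectional fitting.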
# [10] = UKN4_HCS_LUHMES_cell_viability: Viability Assessment in the University of Konstanz (UKN) Leist Lab Neurite Outgrowth Assay in human LUHMES cells (UKN4) (AID 2284232)
# Method: UKN4_HCS_LUHMES is a cell-based, multiplexed-readout assay screening for neurite outgrowth and cell viability that uses LUHMES, a human central nervous system cell line, with measurements taken at […] after chemical dosing in a microplate: 96-well plate. UKN4, also referred to as NeuriTox, is an assay that uses LUHMES neuronal precursors as a model of dopaminergic neuronal differentiation. Following a 2-day differentiation period, cells are exposed to chemicals for 24 hr and neurite area is evaluated as a marker of neurite outgrowth using high-content imaging of cells stained with calcein AM. Cell viability is assessed using stain Hoechst H-33342.UKN4_HCS_LUHMES_cell_viability is an assay component measured from the UKN4_HCS_LHUMES assay. It is designed to make measurements of enzyme activity, a form of viability reporter, as detected with Fluorescence intensity signals by HCS Fluorescent Imaging.The assay endpoint UKN4_HCS_LUHMES_cell_viability was analyzed with bidirectional fitting relative to DMSO as the negative control and baseline of activity. Using a type of viability reporter, gain or loss-of-signal activity can be used to understand viability effects. To generalize the intended target to other relatable targets, this assay endpoint is annotated to the cell cycle intended target family, where the subfamily is viability. […]
# Chain of Tumor necrosis factor (Homo sapiens) (P01375 whole entry, looked up): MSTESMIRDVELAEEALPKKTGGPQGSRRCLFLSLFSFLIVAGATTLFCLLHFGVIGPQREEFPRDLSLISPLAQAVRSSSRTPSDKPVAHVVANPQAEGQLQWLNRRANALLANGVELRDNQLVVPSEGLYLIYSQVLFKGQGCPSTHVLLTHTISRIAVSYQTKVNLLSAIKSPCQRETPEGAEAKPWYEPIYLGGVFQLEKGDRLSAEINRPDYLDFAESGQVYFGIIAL
smiles,measurement,setting,value
CCNS(=O)(=O)C(F)(F)C(F)(F)C(F)(F)C(F)(F)C(F)(F)C(F)(F)C(F)(F)C(F)(F)F,outcome,[1],inactive
same,AC50,[2],22.5 µM (active) and 30 µM (active)
same,outcome,[3],inactive
same,outcome,[4],inactive
same,AC50,[5],19100 nM (active)
same,outcome,[5],inactive
same,outcome,[6],inactive
same,AC50,[7],30 µM (active) and 40.3 µM (active)
CC(C)(C)C(O)(CCc1ccc(Cl)cc1)Cn1cncn1 (stereo not drawn),outcome,[8],inactive
COP(=S)(OC)SCN1C(=O)c2ccccc2C1=O,outcome,[8],inactive
same,outcome,[9],inactive
CNC(=O)Oc1cccc2c1OC(C)(C)C2,outcome,[9],inactive
ClC1=C(Cl)C2(Cl)C3C(Cl)C=CC3C1(Cl)C2(Cl)Cl (stereo not drawn),AC50,[8],13400 nM (active)
COC(=O)Nc1nc2ccccc2[nH]1,outcome,[8],inactive
same,outcome,[9],inactive
OCCOCCO,outcome,[8],inactive
CC(C)COC(=O)c1ccccc1C(=O)OCC(C)C,outcome,[8],inactive
same,outcome,[9],inactive
CCCCOC(=O)c1ccccc1C(=O)OCc1ccccc1,outcome,[8],inactive
same,outcome,[9],inactive
CCC[CH2][Sn]([Cl])([CH2]CCC)[CH2]CCC,AC50,[8],188 nM (active)
same,AC50,[10],159 nM (active)
same,AC50,[9],344 nM (active)
